Measured values as given in PubChem BioAssay (NCI).
This is part of a sample that, as a whole, favours compounds with a hit. Of some 83,000 tested, about 20% had one in any assay.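 Assay: single dose, 48 h. Readout: percent growth (0 = no net growth; negative = cell death). Active: <10.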 Calls of active or inactive are those of the source.

What follows are molecules tested on LOX IMVI melanoma (assay: NCI-60 one-dose screen, 48 h (100 = growth as untreated, 0 = no growth, -100 = all killed)). Conditions: 10 µM unless noted.

Row | SMILES | growth
1 | Cc1nc2nc(C(F)(F)F)[nH]c2nc1C | 98.6% (inactive)
2 | CC1=CN2C(=NC3=C(CCCC/C3=C\c3ccccc3)C2c2ccccc2)S1 (stereo not given) | 97.5% (inactive)
3 | CSC1=CC(=O)c2ccccc2C1=O | 68.5% (inactive)
4 | CNc1ccc(Br)cc1-c1n[nH]c(=O)[nH]c1=O | 98.6% (inactive)
5 | COc1ccc(Nc2[nH]n(C3=Nc4ccccc4Sc4ccccc43)c(=O)c2C#N)cc1 | 54.6% (inactive)
6 | O=[N+]([O-])c1cc2c(cc1Br)-c1ccccc1C2 | 88.8% (inactive)
7 | CC(C)(C)[Si](C)(C)OC1[C@@H](COC(=O)NC(=O)CCl)O[C@@H](n2cnc3c(N)ncnc32)[C@H]1O[Si](C)(C)C(C)(C)C (stereo not given in full) | -94% (active)
8 | Clc1nc(-c2ccccn2)nc2sc3c(c12)CCCCCC3 | 67.8% (inactive)
9 | Cc1ccc(N=c2nc3sc4c(C)ccc(C)c4n3c(N)c2C#N)cc1 | 99.4% (inactive)
10 | O=c1[nH]c(-c2ccncc2)nc2sc3c(c12)CCCCCC3 | 83.2% (inactive)
11 | CCOC(=O)C1=C(C)N2C(=NC3=C(CCCC/C3=C\c3cc(OC)c(OC)c(OC)c3)C2c2cc(OC)c(OC)c(OC)c2)S1 (stereo not given) | 74.1% (inactive)
12 | COc1ccc(-c2c(-c3cc4c(c(OC)c3OC)OCO4)noc2N)cc1 | 43.7% (inactive)
13 | CCOC(=O)c1sc(NC(=O)CN2CCC(Cc3ccccc3)CC2)nc1C | 96.7% (inactive)
14 | O=c1nc(NO)[nH]c(=O)n1Cc1ccccc1 | 103% (inactive)
15 | O=c1nc(NO)[nH]c(=O)n1Cc1ccc(F)cc1 | 101% (inactive)
16 | O=c1[nH]c(=S)[nH]c(=O)n1Cc1cccc2ccccc12 | 94.3% (inactive)
17 | CC(=O)Nc1ccccc1-c1n[nH]c(=O)[nH]c1=O | 97.8% (inactive)

Row | SMILES | growth
18 | CC(C)(C)[Si](C)(C)OC1[C@@H](O[Si](C)(C)C(C)(C)C)[C@@H](CNC(=O)NC(=O)C(F)(F)F)O[C@H]1n1cnc2c(NC(=O)Nc3ccccc3)ncnc21 (stereo not given in full) | 56.2% (inactive)
19 | Cc1nc2cc(Nc3nc(NCCN)nc(Nc4ccc(F)cc4)n3)ccc2n1Cc1ccccc1 | 58.2% (inactive)
20 | CCOC(=O)C1=C(C)N2C(=NC3=C(CCCC/C3=C\c3ccccc3)C2c2ccccc2)S1 (stereo not given) | 100% (inactive)
21 | COc1ccc(-n2c(SCc3cc(OC)c(OC)c(OC)c3)nc3ccc(C)cc3c2=O)c(OC)c1 | 31.6% (inactive)
22 | NC(=O)c1nc2c([nH]c1=O)CCCC2 | 99.1% (inactive)
23 | COc1ccccc1-n1c(SCc2cc(OC)c(OC)c(OC)c2)nc2ccc(Cl)cc2c1=O | 33.2% (inactive)
24 | O=c1[nH]c(-c2ccccn2)nc2sc3c(c12)CCCCCC3 | 29.7% (inactive)
25 | CC(C)(C)[Si](C)(C)OC1[C@@H](CNC(=O)NC(=O)CCl)O[C@@H](n2cnc3c(N)ncnc32)[C@H]1O[Si](C)(C)C(C)(C)C (stereo not given in full) | -91.3% (active)
26 | CC[Si](CC)(CC)OC1[C@@H](O[Si](CC)(CC)CC)[C@@H](CNC(=O)NC)O[C@H]1n1cnc2c(NC(=O)Nc3ccccc3)ncnc21 (stereo not given in full) | 93.7% (inactive)
27 | Cc1ccc(-c2nnc(COc3ccc(-c4nnc(N)s4)cc3)o2)cc1 | 26% (inactive)
28 | COc1cc2nc(SCc3cc(OC)c(OC)c(OC)c3)n(-c3ccccc3OC)c(=O)c2cc1OC | 77.3% (inactive)
29 | N#Cc1ccc(C(F)(F)F)nc1N1CCC(C(=O)Nc2ccc(Cl)cc2)CC1 | 43.7% (inactive)
30 | COC(=O)C1C2CC3c4[nH]c5cc(OC)ccc5c4CCN3CC2CC(OC2CCCCO2)C1OC (stereo not given) | 95.4% (inactive)
31 | c1ccc(-c2nc(N3CCOCC3)c3c4c(sc3n2)CCCCCC4)nc1 | 69.6% (inactive)
32 | Nc1c(Br)cc(Br)cc1-c1n[nH]c(=O)[nH]c1=O | 96.1% (inactive)
33 | Nc1ccccc1-c1n[nH]c(=O)[nH]c1=O | 97.8% (inactive)

Each molecule was assayed on SK-MEL-28 melanoma in the same assay as above. Conditions: 10 µM unless noted.

Row | SMILES | growth
34 | Cc1nc2nc(C(F)(F)F)[nH]c2nc1C | 102% (inactive)
35 | CC1=CN2C(=NC3=C(CCCC/C3=C\c3ccccc3)C2c2ccccc2)S1 (stereo not given) | 107% (inactive)
36 | COC(=O)c1cc(-c2ccc(C)cc2)n(C(=O)CSc2nc3sc(C(N)=O)c(C)c3c(=O)n2Cc2ccccc2)n1 | 112% (inactive)
37 | CSC1=CC(=O)c2ccccc2C1=O | 113% (inactive)
38 | CNc1ccc(Br)cc1-c1n[nH]c(=O)[nH]c1=O | 107% (inactive)
39 | COc1ccc(Nc2[nH]n(C3=Nc4ccccc4Sc4ccccc43)c(=O)c2C#N)cc1 | 64.7% (inactive)
40 | O=[N+]([O-])c1cc2c(cc1Br)-c1ccccc1C2 | 98.4% (inactive)
41 | CC(C)(C)[Si](C)(C)OC1[C@@H](COC(=O)NC(=O)CCl)O[C@@H](n2cnc3c(N)ncnc32)[C@H]1O[Si](C)(C)C(C)(C)C (stereo not given in full) | 71.8% (inactive)
42 | Clc1nc(-c2ccccn2)nc2sc3c(c12)CCCCCC3 | 89.3% (inactive)
43 | Cc1ccc(N=c2nc3sc4c(C)ccc(C)c4n3c(N)c2C#N)cc1 | 105% (inactive)
44 | O=c1[nH]c(-c2ccncc2)nc2sc3c(c12)CCCCCC3 | 101% (inactive)
45 | CCOC(=O)C1=C(C)N2C(=NC3=C(CCCC/C3=C\c3cc(OC)c(OC)c(OC)c3)C2c2cc(OC)c(OC)c(OC)c2)S1 (stereo not given) | 82.9% (inactive)
46 | COc1ccc(-c2c(-c3cc4c(c(OC)c3OC)OCO4)noc2N)cc1 | 49.7% (inactive)
47 | CCOC(=O)c1sc(NC(=O)CN2CCC(Cc3ccccc3)CC2)nc1C | 110% (inactive)
48 | O=c1nc(NO)[nH]c(=O)n1Cc1ccccc1 | 107% (inactive)
49 | O=c1nc(NO)[nH]c(=O)n1Cc1ccc(F)cc1 | 102% (inactive)
50 | O=c1[nH]c(=S)[nH]c(=O)n1Cc1cccc2ccccc12 | 103% (inactive)
51 | CC(=O)Nc1ccccc1-c1n[nH]c(=O)[nH]c1=O | 104% (inactive)
52 | CC(C)(C)[Si](C)(C)OC1[C@@H](O[Si](C)(C)C(C)(C)C)[C@@H](CNC(=O)NC(=O)C(F)(F)F)O[C@H]1n1cnc2c(NC(=O)Nc3ccccc3)ncnc21 (stereo not given in full) | 97.9% (inactive)

Row | SMILES | growth
53 | Cc1nc2cc(Nc3nc(NCCN)nc(Nc4ccc(F)cc4)n3)ccc2n1Cc1ccccc1 | 107% (inactive)
54 | CCOC(=O)C1=C(C)N2C(=NC3=C(CCCC/C3=C\c3ccccc3)C2c2ccccc2)S1 (stereo not given) | 98% (inactive)
55 | Clc1ccc2c(N3CCN(c4ccnc(NC5CCCCC5)n4)CC3)ccnc2c1 | 36.8% (inactive)
56 | COc1ccc(-n2c(SCc3cc(OC)c(OC)c(OC)c3)nc3ccc(C)cc3c2=O)c(OC)c1 | 40.8% (inactive)
57 | NC(=O)c1nc2c([nH]c1=O)CCCC2 | 103% (inactive)
58 | COc1ccccc1-n1c(SCc2cc(OC)c(OC)c(OC)c2)nc2ccc(Cl)cc2c1=O | 49.4% (inactive)
59 | O=c1[nH]c(-c2ccccn2)nc2sc3c(c12)CCCCCC3 | 40.1% (inactive)
60 | CC(C)(C)[Si](C)(C)OC1[C@@H](CNC(=O)NC(=O)CCl)O[C@@H](n2cnc3c(N)ncnc32)[C@H]1O[Si](C)(C)C(C)(C)C (stereo not given in full) | -14.4% (active)
61 | CC[Si](CC)(CC)OC1[C@@H](O[Si](CC)(CC)CC)[C@@H](CNC(=O)NC)O[C@H]1n1cnc2c(NC(=O)Nc3ccccc3)ncnc21 (stereo not given in full) | 104% (inactive)
62 | Cc1ccc(S(=O)(=O)N(c2ccc(Cl)cc2)c2ccc(Br)cc2C(=O)O)cc1 | 119% (inactive)
63 | Cc1ccc(-c2nnc(COc3ccc(-c4nnc(N)s4)cc3)o2)cc1 | 98.3% (inactive)
64 | COc1cc2nc(SCc3cc(OC)c(OC)c(OC)c3)n(-c3ccccc3OC)c(=O)c2cc1OC | 78.9% (inactive)
65 | CN1CCc2c(c3ccccc3c3ccccc23)C1 | 87.4% (inactive)
66 | N#Cc1ccc(C(F)(F)F)nc1N1CCC(C(=O)Nc2ccc(Cl)cc2)CC1 | 87.2% (inactive)
67 | COC(=O)C1C2CC3c4[nH]c5cc(OC)ccc5c4CCN3CC2CC(OC2CCCCO2)C1OC (stereo not given) | 101% (inactive)
68 | c1ccc(-c2nc(N3CCOCC3)c3c4c(sc3n2)CCCCCC4)nc1 | 75.5% (inactive)
69 | Nc1c(Br)cc(Br)cc1-c1n[nH]c(=O)[nH]c1=O | 110% (inactive)
70 | Nc1ccccc1-c1n[nH]c(=O)[nH]c1=O | 103% (inactive)
